The sample as a whole holds a higher share of hits than the screen did.
KDM5B inhibitor: blocks human KDM5B histone demethylase activity; Q9UGL1; KDM5B demethylase, FDH-coupled NADH fluorescence (FDH is formaldehyde dehydrogenase); Potency, µM (series often up to 57.7 µM), hits mostly inhibitors; hit rate 2.6% among 220,000; AID 1347165; active means well fitted inhibition curve with a large enough effect; further: 0% is about no effect; nearly all actives have a fitted effect of over 70% in size
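qHTS format, multiple compound concentrations. Buffer 50 mM HEPES pH 7.5/0.01% Tween-20; 200 nM KDM5BΔAP final; 10 min compound preincubation; substrate-mix levels 12.5 µM peptide, 25 µM α-KG, 0.25 mM NAD⁺; 30 min RT; ΔRFU.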
* hit, by the source's call; i = inactive; ! = repeats disagree. Potency means the concentration at half of the fitted maximal effect.

SMILES | KDM5B inhibitor
COc1ccc(-n2nc3n(c2=O)CCN(CCC(C)C)C3)cc1 | i
O=C(NCc1ccccc1)C1CC(=O)N(c2n[nH]c3cccc(F)c23)C1 (configuration not stated) | i
CCN(CC)Cc1cnc2c(C(=O)NC(C3CC3)C3CC3)cnn2c1 | i
CCOc1ccc(NC(=O)c2sc3nc(-c4ccc(OC)cc4)cn3c2C)cc1 | i
O=C(Nc1ccc(Cl)nc1)c1ccc2ccnn2c1 | 32µM*
O=c1n(-c2ccc(Cl)cc2)nc2n1CCN(Cc1ccccc1)C2 | i
CC(=O)c1ccc(NC(=O)c2cc3n(n2)CC(c2ccc(Br)cc2)OC3)cc1 (configuration not stated) | i
OCC1CN(c2ncccn2)CC12CCN(Cc1ccc3[nH]ccc3c1)CC2 (configuration not stated) | 22µM*
O=C(NCc1cccs1)C1CCN(c2nccn3nc(-c4ccc(F)cc4)cc23)CC1 | i
Cc1cccc(C(=O)N[C@@H](C)C(=O)N2CCN(c3ncccn3)CC2)c1 | i
COc1ccc(-c2ccnc(N[C@H]3CO[C@H]4[C@@H]3OC[C@@H]4NC(=O)CC3(CC(=O)O)CCCC3)n2)cc1 | 28µM*
O=C(OCCF)N1CCC(Oc2cnc3c(ccn3-c3cncnc3)c2)CC1 | i
COc1ccc(Cl)cc1NC(=O)COC(=O)CCS(=O)(=O)c1ccc(NC(C)=O)cc1 | i
Cc1cc(-c2cc3c(nc2-c2ccccc2)nc(C(=O)NCCN(C)C)n3C)ccn1 | i
Cc1cccc(NC(=O)C2CC(=O)N(c3n[nH]c4cccc(F)c34)C2)c1C (configuration not stated) | i
CCc1cc(=O)n(CC(=O)Nc2ccc3c(c2)OCCO3)c(-n2nc(C)cc2C)n1 | i
CCCc1cc(N2CCC(NCc3cc(F)c(F)c(F)c3)CC2)nc(C)n1 | i
Fc1ccc(OC2CNC2)cc1 | i
O=C(CS(=O)(=O)c1ccc(N2CCCC2=O)cc1)N1CCOCC1 | i
CCC1=C(C(=O)OC)C(c2ccccc2F)N2C(CC(=O)NCC3CCCO3)=CSC2=N1 (configuration not stated) | i
Cc1ccc(/C=C/C(=O)OC(C)C(=O)C23CC4CC(CC(C4)C2)C3)o1 (configuration not stated) | i
CCOc1ccc(NC(=O)c2nn(-c3cc(OC)cc(OC)c3)c(=O)c3ccccc23)cc1 | i
CC(C)Oc1ccc(CNC(=O)c2cc3n(n2)CC(c2ccc(Cl)cc2)OC3)cc1 (configuration not stated) | i
N#Cc1cccc(-c2cn3c(n2)N(C(=O)c2ccsc2)CCC3)c1 | 18µM*
Cc1ccc(NC(=O)c2nn(-c3ccccc3)c(=O)c3ccccc23)cc1Cl | i
SMILES | KDM5B inhibitor
Cn1cnc2ccc(-c3cccc(C(F)(F)F)c3)nc2c1=O | i
O=C(/C=C/c1ccccc1)N1CCC(C(=O)N2CCN(Cc3cccc(C(F)(F)F)c3)CC2)CC1 | i
CC1Oc2ccc(NC(=O)Cc3ccccc3)cc2CN(Cc2ccc(Cl)cc2)C1=O (configuration not stated) | i
CC(=O)N1CCC2(CC1)CCN(c1ncccc1C#N)CC2CO (configuration not stated) | 32µM*
O=C(Nc1ccc([C@H]2OCC(=O)N(Cc3ccccc3)[C@@H]2CO)cc1)C1CCOCC1 | i
Cc1nnc2ccc(-c3cccc(NC(=O)c4ccco4)c3)nn12 | i
C=CCNc1nc(C(=O)OCC(=O)NCC(=O)Nc2c(C)cc(C)cc2C)cs1 | i
CSc1nc2ccc(NC(=O)c3nn(C)c(=O)c4ccccc34)cc2s1 | i
CN1CCN(c2cc(=O)c3ccnc(-c4ccc(F)cc4)c3o2)CC1 | 28µM*
CN(Cc1cccs1)C(=O)c1cc(-c2ccncc2)nc2ccccc12 | i
CC[C@@H]1[C@@H](NC(=O)c2ccc(N3CCN(C)CC3)cc2)[C@@H]2CCO[C@H]12 | i
Cn1c(CN2CCN(c3ncccc3C#N)CC2)nnc1C1CC(N)C1 (configuration not stated) | i
COCCNC(=O)c1ccc2c(c1)N(C)C(CC(=O)N1CCC(N)CC1)CO2 (configuration not stated) | 28µM*
O=C(CCc1ccccc1)NC1CCN(c2nnc3ccccn23)CC1 | 25µM*
CCCC(NCc1ccco1)c1ccccc1 (configuration not stated) | i
O=C(c1cc(-c2ccccc2)n[nH]1)N1CCc2c(nc(-c3ccccc3)[nH]c2=O)C1 | i
COc1cccc(CC(=O)N2CC(CNc3ccccc3)C3(C2)CN(c2ccccc2)C3)c1 (configuration not stated) | 18µM*
COc1ccc(-c2nn(-c3ccccc3)cc2CN2CCC(C#N)CC2)c(F)c1 | i
COc1ccc(CN2CCC(C(O)(c3ccccc3)c3ccccc3)CC2)c(OC)c1 | i
O=C(C1CC1)N1c2nc(-c3ccco3)nn2C2(CCCCC2)[C@@H]2CCCC[C@@H]21 | i
Cc1cc(C)c(NC(=O)CNC(=O)c2cc3cc(Cl)ccc3nc2C)c(C)c1 | i
COC(=O)[C@@H]1Cc2c([nH]c3ccccc23)[C@H]2C[C@H](N3CCCCC3)C[C@@H](c3ccccc3F)N21 | i
COc1ccc(NC(=O)c2ccc(NC(=O)C3CC3)cc2)cc1 | i
CCc1nc2c(NC(=O)c3ccc(F)c(Cl)c3)cccn2n1 | 25µM*
CC1=C[C@@H](CN2CCOCC2)[C@H](C(C)C)C[C@H]1Cc1nnc(C)o1 | i
COc1cc(F)ccc1-c1ccc2ncn(C3CC3)c(=O)c2n1 | 32µM*
CCOC(=O)CCCCCNCc1ccccc1 | i
Cc1ccc(OCC(=O)Nc2c(NC3CCCC3)c3ccccc3oc2=O)cc1 | i
CCOC(=O)c1ccc(NC(=O)N2CCN(Cc3nc(-c4ccc(C)cc4)oc3C)CC2)cc1 | i

Screening results from PubChem.
